From the supplement of paper PMC9897528

test system: Scedosporium aurantiacum CBS 136046; assay: growth inhibition relative to DMSO control (OD600); higher = more antifungal activity, active = 80 or more; extreme values may be limits of the assay; settings: 5 µM; 72 h; 37 °C
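Further: conidia screened in RPMI 1640 medium under 5% CO2, growth read by spectrophotometer, medium with 0.5% DMSO serving as the untreated reference.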

Growth inhibition, inactive:
O=C(Nc1[nH]c(=O)ncc1F)c1ccccc1 5.77%
O=C(O)c1ccccc1Sc1ncnc2sc3c(c12)CCC3 1.9%
O=C(O)COc1cccc2c1CC[C@](O)(COC(=O)N(c1ccccc1)c1ccccc1)C2 0.943%
CCC(C)NCC(O)Cn1c2ccc(Cl)cc2c2cc(Cl)ccc21 (stereo not drawn) 25%
NC(=O)c1cnccn1 1.73%
COc1ccc(SCC(=O)N2c3ccccc3Sc3ccccc32)cc1 19.3%
CONC(=N)c1ccc(-c2ccc(-c3ccc(C(=N)NOC)cc3)o2)cc1 29.9%
Oc1ccc2[nH]c(-c3ccccc3)nc2c1 26.7%
COc1ccc2c(c1)cc(CNC(=O)c1cc3ccccc3o1)n2CC(=O)O 17.7%
CC(C)c1ccc(COc2cccc(-c3cc([S+](C)[O-])c(C#N)c(=O)[nH]3)c2)cc1 (stereo not drawn) 0%
CCc1cc(O)c(Oc2ccc(C(N)=O)cc2F)cc1F 29.4%
O=C(Nc1nnc(-c2ccccc2)o1)c1ccc(F)cc1 31.3%
CCOCc1nc2c(N)nc3ccccc3c2n1CC(C)(C)O 14.6%
CC1CCc2c(N3CCC(O)CC3)c(F)cc3c(=O)c(C(=O)O)cn1c23 (stereo not drawn) 16.2%
O=C1[C@H](CC[C@H](O)c2ccc(F)cc2)[C@@H](c2ccc(O)cc2)N1c1ccc(F)cc1 13.9%
CCC[C@@H]1C[C@@H](C(=O)N[C@@H]([C@H]2O[C@H](SC)[C@H](O)[C@@H](O)[C@H]2O)[C@H](C)Cl)N(C)C1 16.8%
CC(C)(C)c1cc(C(=O)/C(C#N)=N/Nc2cccc(Cl)c2)no1 35.3%
O=C(Nc1ncc(Cc2cccc3ccccc23)s1)C1CCCCC1 4.7%
Nc1nc(C(F)(F)F)cc2c1[nH]c(=O)n2Cc1ccccc1 18.8%
O=C(NC(=O)N1CCCc2ccccc21)c1ccc(Cl)cc1Cl 3.05%
CCc1nc(N)nc(N)c1C#CC(C)c1cc(OC)cc(-c2ccncc2)c1 (stereo not drawn) 48.8%
Clc1cccc(-c2nnc(-c3ccccc3)o2)c1 1.29%
Nc1cnn(C2OC(CO)C(O)C2O)c(=O)n1 (stereo not drawn) 8.41%
CC(C)c1cc2c(cc1S(=O)(=O)O)[C@@]1(C)CCC[C@@](C)(C(=O)O)[C@@H]1CC2 30%
O=C(Cc1ccccc1F)Nc1nc2ccccc2[nH]1 23.9%
Nc1nc(F)nc2c1ncn2[C@H]1O[C@@H](CO)[C@H](O)[C@@H]1O 33.8%
O=C(CP(=O)(O)O)NCCc1cccc(Oc2ccccc2)c1 31.5%
O=C(NC1CCCc2c1[nH]c1ccc(Cl)cc21)c1ccccn1 (stereo not drawn) 15.1%
CC(=O)Nc1cc(NS(=O)(=O)c2ccc(Cl)cc2)cc2c(Cl)[nH]nc12 21.6%
O=C1NC(=O)C(Br)=C1Br 24.4%
OCCC#Cc1nc(-c2ccc(F)cc2)c(-c2ccncc2)n1CCCc1ccccc1 13.8%
O=S(=O)(Nc1ccc(O)cc1)c1cccc2cccnc12 13.2%
OB1OCc2cc(Cl)ccc21 6.18%
O=C(Nc1ccccc1)N(Cc1cc(Br)ccc1O)c1ccc(F)cc1 40.7%
COC(=O)Nc1nc2cc([S+]([O-])c3ccccc3)ccc2[nH]1 (stereo not drawn) 0.624%
O=C(N[C@H](Cc1cccc2ccccc12)C(=O)NCCc1c[nH]cn1)C1Cc2ccccc2C1 2.31%
NC(=S)N/N=C/c1ncccc1N 23.2%
O=C(Nc1cccc(C2=NCCN2)c1)c1ccc(-c2ccc(C(=O)Nc3cccc(C4=NCCN4)c3)cc2)cc1 1.73%
